PubChem BioAssay AID1845225 (National Center for Advancing Translational Sciences (NCATS), 2023)
Results filed as inconclusive are left out. The source made the active and inactive calls. Calls follow the shape of the dose curve; as a rule, active = well fitted curve in the direction sought with a large enough effect; inconclusive = small, poorly fitted or top-dose-only effect, or effect the other way, or another doubt; inactive = no such curve, though single readings can be large or run the other way.

Assay: Confirmatory redox qHTS assay for identification of artifact compounds.
Conditions: Amplex Red/HRP redox cycling with DTT, fluorescence; series mostly up to 39 µM
How it was run: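 Amplex Red (25 uM final) and HRP (250 mU/mL final) in HBSS, compound 15 min, then 250 uM DTT final 30 min, room temperature, dark; fluorescence 525/598 nm, normalized to DMSO and 10 uM DA3003, Hill fitted.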

| Compound | outcome |
| --- | --- |
| COc1ccc(N2C(=O)c3ccccc3C2=O)cc1 | inactive |
| COc1cc2c3cc1OCc1c(O)c(OC)cc4c1C(Cc1ccc(cc1)Oc1cc(ccc1O)CC3N(C)CC2)N(C)CC4 (stereo not given) | inactive |
| CC1(C)S[C@@H]2[C@H](NC(=O)C3(N)CCCCC3)C(=O)N2[C@H]1C(=O)O | inactive |
| O=C(COc1ccc(Cl)cc1)Nc1ccc2nc(SCC(=O)N3CCCC3)sc2c1 | inactive |
| CCCCCOC(=O)c1[nH]c2c(c1C)C(=O)CC(c1ccco1)C2 (stereo not given) | inactive |
| COc1ccc(CCNC(=O)c2cc3c(-c4ccc(OC)c(OC)c4)nn(C)c3s2)cc1OC | inactive |
| CN(C(=O)CSc1nc2ccc(NC(=O)c3cccs3)cc2s1)c1ccccc1 | inactive |
| COc1ccc(-c2cc(=O)c3ccccc3o2)cc1 | inactive |
| CCOC(=O)C1CCN(C(c2ccc(OCC)cc2)c2c(O)cc(C)n(CCOC)c2=O)CC1 (stereo not given) | inactive |
| CCC(CC)c1nn2c(=O)cc(COc3ccc(NC(=O)c4ccccc4C)cc3)nc2s1 | inactive |
| COc1ccccc1CNC(=O)CCCn1c(=O)c2ccccc2n(CC(=O)Nc2ccc(C)cc2Cl)c1=O | inactive |
| Cc1ccc(C)c(N2CCN(S(=O)(=O)c3cc(Br)cc4c3N(C(=O)C3CC3)CC4)CC2)c1 | inactive |
| Cc1cc(C)nc(NC(=S)N2CCN(c3ccc(F)c(F)c3F)CC2)c1 | inactive |
| CCC(C)NC(=O)c1ccc2nc(-c3cccs3)c(-c3cccs3)nc2c1 (stereo not given) | inactive |
| CC(C)C[C@H](NC(=O)[C@@H](Cc1c[nH]c2ccccc12)NC(=O)[C@H](Cc1ccc(O)cc1)NC(=O)[C@H](CO)NC(=O)[C@H](Cc1c[nH]c2ccccc12)NC(=O)[C@H](Cc1cnc[nH]1)NC(=O)[C@@H]1CCC(=O)N1)C(=O)N[C@@H](CCCN=C(N)N)C(=O)N1CCC[C@H]1C(=O)NCC(N)=O | inactive |
| O=C(Cn1nc(-c2ccc(Cl)cc2)ccc1=O)NCCc1ccccc1 | inactive |
| CCOc1ccc(OCC)c(NS(=O)(=O)c2c(C)[nH]c(=O)[nH]c2=O)c1 | inactive |
| CC(C)c1nn2c(=O)cc(COC(=O)c3cccc(NC(=O)COc4ccc(F)cc4)c3)nc2s1 | inactive |
| CC1CCCCN1CCCNC(=O)Cn1ncc2c3ccccc3n(Cc3ccccc3)c2c1=O (stereo not given) | inactive |
| COc1ccc(C(=O)Nc2nc3c(s2)CCCC3)cc1Cl | inactive |

| Compound | outcome |
| --- | --- |
| CNC(=O)c1ccc(Nc2nnc(-c3ccc(C)c(S(=O)(=O)N4CCOCC4)c3)c3ccccc23)cc1 | inactive |
| CCc1ccc(CN2C(=O)c3ccccc3C2C(=O)NCCc2ccc(OC)c(OC)c2)cc1 (stereo not given) | inactive |
| COc1ccc(NC(=O)CSc2nc(-c3ccccc3)nc3c2Cc2c(CO)cnc(C)c2O3)cc1Cl | inactive |
| CC(NC(=O)CSc1nc(-c2ccccc2F)nc2cc(=O)[nH]n12)c1nc2ccccc2n1C (stereo not given) | inactive |
| Cc1ccc(CNC(=O)c2c(-c3ccccc3Cl)noc2C)o1 | inactive |
| Cc1cccc(C(=O)NCCc2nc3ccccc3n2CCC(C)C)c1 | inactive |
| COc1ccccc1Cn1c(CNS(=O)(=O)c2ccc3c(c2)CCCC3)nc2cccnc21 | inactive |
| C=C[C@@H]1C[C@@H](C=C)OP(=O)(O[C@@H](C=C)[C@@H](C)C(=O)OC)O1 (stereo not given in full) | inactive |
| COC(=O)c1c(OCc2ccccn2)cc(=O)n2c1CCN(C(=O)c1n[nH]c3c1CCCC3)CC2 | inactive |
| COc1cc2c(NC3CCN(C(C)C)CC3)nc(C3CCCCC3)nc2cc1OCCOCCN(C)C | inactive |
| O=C1C2C3CCCC3=C3CCCC3C2C(=O)N1c1ccc(Cl)cc1 (stereo not given) | inactive |
| CCOC(=O)C(=O)NCC(c1cccnc1)N1CCN(c2ccccc2)CC1 (stereo not given) | inactive |
| O=C(Nc1nnc(-c2ccccc2)s1)c1ccc(S(=O)(=O)N2CCCC2)cc1 | inactive |
| Cc1ccc(NC(=O)c2ccc3c(c2)NC(=O)c2ccccc2S3)cc1 | inactive |
| CC(O)COCC1OC2OC3C(COCC(C)O)OC(OC4C(COCC(C)O)OC(OC5C(COCC(C)O)OC(OC6C(COCC(C)O)OC(OC7C(COCC(C)O)OC(OC8C(COCC(C)O)OC(OC1C(OCC(C)O)C2OCC(C)O)C(OCC(C)O)C8OCC(C)O)C(OCC(C)O)C7OCC(C)O)C(OCC(C)O)C6OCC(C)O)C(OCC(C)O)C5OCC(C)O)C(OCC(C)O)C4OCC(C)O)C(OCC(C)O)C3OCC(C)O (stereo not given) | inactive |
| Cc1cc(C(=O)N2CCN(c3cccc(Cl)c3)CC2)c2c(C)nn(-c3ccccc3Cl)c2n1 | inactive |
| Cc1ccc(NS(=O)(=O)c2ccc3c(c2)CCN(C(=O)C(F)(F)F)C3)cc1C | inactive |
| Cc1ccc(-c2nc3scc(CCNS(=O)(=O)c4ccc(F)c(C)c4)n3n2)cc1 | inactive |
| CN1C(C(=O)Nc2ccc(F)cc2F)=CC(c2cccs2)=NS1(=O)=O | inactive |
| COc1ccc(NC(=O)N(Cc2nnc3n2CCCCC3)c2ccc(OC)c(Cl)c2)cc1 | inactive |
